Test [1] concerns the target Tyrosine-protein kinase SYK (Homo sapiens) (UniProt P43405). The following applies: at 1 µM.
Test [2] has as its target T1, Tyrosine-protein kinase Tec (Homo sapiens) (UniProt P42680).
T1 sequence (whole entry): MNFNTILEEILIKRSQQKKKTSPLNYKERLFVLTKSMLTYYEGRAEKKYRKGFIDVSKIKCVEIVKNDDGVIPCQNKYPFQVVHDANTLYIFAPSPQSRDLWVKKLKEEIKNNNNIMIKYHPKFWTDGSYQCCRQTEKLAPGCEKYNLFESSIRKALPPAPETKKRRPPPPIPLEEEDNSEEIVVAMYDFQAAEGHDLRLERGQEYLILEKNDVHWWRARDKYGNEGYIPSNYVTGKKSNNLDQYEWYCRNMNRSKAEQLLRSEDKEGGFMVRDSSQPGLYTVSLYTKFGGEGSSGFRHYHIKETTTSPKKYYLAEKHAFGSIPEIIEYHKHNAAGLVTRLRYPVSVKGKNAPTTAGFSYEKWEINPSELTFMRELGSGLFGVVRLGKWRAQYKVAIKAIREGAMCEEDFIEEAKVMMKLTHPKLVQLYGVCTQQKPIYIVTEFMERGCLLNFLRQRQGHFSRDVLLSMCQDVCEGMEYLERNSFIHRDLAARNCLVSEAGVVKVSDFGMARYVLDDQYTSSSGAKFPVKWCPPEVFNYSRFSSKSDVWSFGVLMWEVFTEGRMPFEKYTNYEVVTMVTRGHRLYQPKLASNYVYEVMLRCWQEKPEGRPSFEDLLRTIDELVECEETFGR
The following applies: at 0.1 µM.

The target in test [3] is T1, Tyrosine-protein kinase Tec (Homo sapiens). As to conditions: at 1 µM.
Test [4] addresses Angiopoietin-1 receptor (Homo sapiens) (UniProt Q02763). As to conditions: at 0.1 µM.
Test [5] has the same target. As to conditions: at 1 µM.
In test [6] the target is T2, Non-receptor tyrosine-protein kinase TNK1 (Homo sapiens) (UniProt Q13470).
T2 sequence (whole entry): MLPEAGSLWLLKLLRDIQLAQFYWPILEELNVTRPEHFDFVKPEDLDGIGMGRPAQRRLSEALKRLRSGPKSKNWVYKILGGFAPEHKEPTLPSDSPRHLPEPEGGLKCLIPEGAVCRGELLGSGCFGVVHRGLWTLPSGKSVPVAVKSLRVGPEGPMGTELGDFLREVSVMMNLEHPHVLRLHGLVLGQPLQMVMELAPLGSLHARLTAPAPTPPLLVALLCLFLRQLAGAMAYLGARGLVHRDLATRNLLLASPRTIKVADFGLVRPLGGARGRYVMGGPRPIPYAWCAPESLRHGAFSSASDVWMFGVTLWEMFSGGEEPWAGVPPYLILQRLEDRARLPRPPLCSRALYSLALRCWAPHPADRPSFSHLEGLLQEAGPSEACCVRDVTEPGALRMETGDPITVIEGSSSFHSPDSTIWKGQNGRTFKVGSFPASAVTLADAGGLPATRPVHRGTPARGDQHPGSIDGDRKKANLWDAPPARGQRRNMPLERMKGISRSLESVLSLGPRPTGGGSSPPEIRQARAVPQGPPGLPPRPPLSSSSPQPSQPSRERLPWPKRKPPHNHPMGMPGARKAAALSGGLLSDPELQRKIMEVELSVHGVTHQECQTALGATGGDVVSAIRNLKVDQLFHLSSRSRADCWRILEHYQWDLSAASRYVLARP
As to conditions: at 0.1 µM.

Test [7] addresses T2, Non-receptor tyrosine-protein kinase TNK1 (Homo sapiens). The following applies: at 1 µM.
For test [8], the target named is Activated CDC42 kinase 1 (Homo sapiens) (UniProt Q07912). The following applies: at 0.1 µM.
Chain of Activated CDC42 kinase 1 (Homo sapiens) (Q07912 whole entry, looked up): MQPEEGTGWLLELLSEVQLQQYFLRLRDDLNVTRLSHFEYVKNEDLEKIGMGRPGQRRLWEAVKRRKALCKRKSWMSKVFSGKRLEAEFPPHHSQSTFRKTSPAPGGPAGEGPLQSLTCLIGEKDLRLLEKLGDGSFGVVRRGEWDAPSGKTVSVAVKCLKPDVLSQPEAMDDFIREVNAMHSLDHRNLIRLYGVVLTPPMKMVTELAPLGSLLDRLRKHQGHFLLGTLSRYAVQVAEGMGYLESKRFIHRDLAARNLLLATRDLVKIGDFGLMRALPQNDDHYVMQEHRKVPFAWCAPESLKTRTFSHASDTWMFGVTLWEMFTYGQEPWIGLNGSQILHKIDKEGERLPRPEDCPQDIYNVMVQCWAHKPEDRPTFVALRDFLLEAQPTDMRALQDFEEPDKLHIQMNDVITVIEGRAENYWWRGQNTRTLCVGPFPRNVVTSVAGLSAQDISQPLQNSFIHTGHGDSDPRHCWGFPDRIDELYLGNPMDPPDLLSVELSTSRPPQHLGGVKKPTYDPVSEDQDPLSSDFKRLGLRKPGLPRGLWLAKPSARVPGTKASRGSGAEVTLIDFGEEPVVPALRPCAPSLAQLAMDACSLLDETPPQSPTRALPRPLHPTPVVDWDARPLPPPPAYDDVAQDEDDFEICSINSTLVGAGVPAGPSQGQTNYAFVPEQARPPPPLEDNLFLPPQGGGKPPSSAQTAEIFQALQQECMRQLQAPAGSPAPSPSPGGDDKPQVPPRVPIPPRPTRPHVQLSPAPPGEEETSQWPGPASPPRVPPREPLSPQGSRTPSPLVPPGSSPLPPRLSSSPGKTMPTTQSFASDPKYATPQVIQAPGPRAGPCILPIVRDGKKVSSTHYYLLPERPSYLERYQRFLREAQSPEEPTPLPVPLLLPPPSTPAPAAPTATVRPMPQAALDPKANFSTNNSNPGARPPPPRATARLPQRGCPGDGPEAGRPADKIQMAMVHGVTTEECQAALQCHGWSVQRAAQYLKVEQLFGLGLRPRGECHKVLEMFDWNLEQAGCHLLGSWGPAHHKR
The target is the same in test [9]. As to conditions: at 1 µM.
Test [10] concerns the target High affinity nerve growth factor receptor (Homo sapiens) (UniProt P04629). The following applies: at 0.1 µM.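 Also: each value is a mean of replicate percent inhibition readings against TRKA kinase.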

Each structure is given as a SMILES string. Values joined by “and” are separate entries in the source; they are usually repeats but may differ in a detail not shown here. Identical values can stand only once.

Chain of High affinity nerve growth factor receptor (Homo sapiens) (P04629 33-796 limits assumed): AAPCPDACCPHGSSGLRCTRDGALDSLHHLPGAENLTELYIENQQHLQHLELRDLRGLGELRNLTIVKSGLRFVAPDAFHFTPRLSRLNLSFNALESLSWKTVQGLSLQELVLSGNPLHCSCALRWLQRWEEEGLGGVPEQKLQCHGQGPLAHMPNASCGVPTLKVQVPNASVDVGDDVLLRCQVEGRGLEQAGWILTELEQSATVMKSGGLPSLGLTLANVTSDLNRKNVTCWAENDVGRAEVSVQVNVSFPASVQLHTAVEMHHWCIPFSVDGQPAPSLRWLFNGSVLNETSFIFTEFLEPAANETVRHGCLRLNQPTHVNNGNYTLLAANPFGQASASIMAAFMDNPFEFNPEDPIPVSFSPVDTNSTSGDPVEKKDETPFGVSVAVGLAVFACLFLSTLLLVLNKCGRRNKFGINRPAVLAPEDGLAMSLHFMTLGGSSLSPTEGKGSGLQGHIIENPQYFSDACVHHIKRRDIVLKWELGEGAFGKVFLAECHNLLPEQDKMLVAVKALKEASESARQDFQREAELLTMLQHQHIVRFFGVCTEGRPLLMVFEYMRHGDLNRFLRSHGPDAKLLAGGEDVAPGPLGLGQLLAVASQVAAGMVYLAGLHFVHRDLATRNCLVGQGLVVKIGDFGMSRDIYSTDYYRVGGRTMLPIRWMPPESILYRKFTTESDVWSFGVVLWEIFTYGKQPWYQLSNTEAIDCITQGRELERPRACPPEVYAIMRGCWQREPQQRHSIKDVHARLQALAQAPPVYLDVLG
Chain of Angiopoietin-1 receptor (Homo sapiens) (Q02763 whole entry): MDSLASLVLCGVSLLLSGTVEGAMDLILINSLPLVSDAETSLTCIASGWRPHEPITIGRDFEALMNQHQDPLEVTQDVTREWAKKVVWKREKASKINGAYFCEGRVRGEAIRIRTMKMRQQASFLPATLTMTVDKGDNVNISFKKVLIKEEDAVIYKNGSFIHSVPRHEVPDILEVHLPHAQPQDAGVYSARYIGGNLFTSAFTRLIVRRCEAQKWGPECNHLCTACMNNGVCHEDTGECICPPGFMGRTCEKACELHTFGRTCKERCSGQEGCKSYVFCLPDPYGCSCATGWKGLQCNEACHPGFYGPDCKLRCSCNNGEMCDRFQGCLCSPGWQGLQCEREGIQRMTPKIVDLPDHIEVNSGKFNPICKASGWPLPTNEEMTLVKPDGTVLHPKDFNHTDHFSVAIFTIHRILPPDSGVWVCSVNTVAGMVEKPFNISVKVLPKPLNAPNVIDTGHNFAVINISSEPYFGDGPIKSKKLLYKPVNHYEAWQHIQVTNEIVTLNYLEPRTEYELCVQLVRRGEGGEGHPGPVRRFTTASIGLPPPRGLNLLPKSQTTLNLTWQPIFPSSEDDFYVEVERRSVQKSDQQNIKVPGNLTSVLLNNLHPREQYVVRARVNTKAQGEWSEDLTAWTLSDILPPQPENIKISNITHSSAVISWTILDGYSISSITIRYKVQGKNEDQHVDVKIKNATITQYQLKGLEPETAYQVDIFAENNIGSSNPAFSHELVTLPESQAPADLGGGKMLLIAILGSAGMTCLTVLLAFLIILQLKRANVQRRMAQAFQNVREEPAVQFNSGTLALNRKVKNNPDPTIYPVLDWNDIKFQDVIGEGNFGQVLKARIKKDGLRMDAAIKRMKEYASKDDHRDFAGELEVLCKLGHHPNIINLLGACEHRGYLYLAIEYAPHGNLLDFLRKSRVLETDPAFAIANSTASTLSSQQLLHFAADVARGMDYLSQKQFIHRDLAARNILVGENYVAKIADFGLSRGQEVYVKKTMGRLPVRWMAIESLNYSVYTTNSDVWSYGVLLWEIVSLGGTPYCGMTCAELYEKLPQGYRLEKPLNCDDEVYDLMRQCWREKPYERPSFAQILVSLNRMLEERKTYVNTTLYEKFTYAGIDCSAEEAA

With `COc1ccc(-c2nn3ncccc3c2-c2ccnc(Nc3ccc(F)c(F)c3)n2)cc1`, the inhibition in test [1] is -2.02%; in [2], 6.05%; in [3], 7.67%; in [4], 3.17%; in [5], 7.31%; in [6] it was 4.48%. Further, the inhibition in test [7] is 9.68%; in [8], 1.57%; in [9], 4.87%; in test [10] it was 1.54%.
In the case of `COc1ccc(Nc2ncc(-c3ccccc3)o2)cc1OC`, the inhibition amounted to 0.42% in test [1]; 2.91% in test [2]; 9.41% in test [3]; 2.1% in test [4]; 8.87% in test [5]; 5.16% in test [6]. For the same compound, the inhibition is 26.8% in test [7], -0.28% in test [8], 2.05% in test [9] and -1.61% in test [10].
As to `OCCCNc1nccc(-c2c(-c3ccc(F)cc3)nn3cc(C(F)(F)F)ccc23)n1`, the inhibition in test [1] was found to be 0.36%; in test [2], 3.37%; in [3] it was 5.41%; in [4], 2.38%; in test [5], 5.06%; in [6] it was 0.14%. Besides, the inhibition in test [7] was 3.92%; in [8] it was 0.22%; in test [9], 1.57%; in test [10] it was 3.24%.
As for `Cc1nnc(-c2cccc(-c3ccc(C(=O)NCC4CC4)cc3)c2)o1`, the inhibition in test [1] is -0.72%; in test [2], 5.71%; in test [3], 6.71%; in [4] it was 2.51%; in [5] it was 2.87%; in [6], 2.91%. In addition, the inhibition came to 11.3% in [7], 1.67% in [8], 2.25% in [9] and 3.31% in test [10].
Take `Cc1cc(O)cc(C)c1/C=C/c1cncc(C(N)=O)c1`: the inhibition was determined as 0.5% in test [1]; 5.81% in test [2]; 32.2% in test [3]; 2.45% in [4]; 5.29% in test [5]; 4.23% in test [6]. Moreover, the inhibition in [7] amounted to 14.4%; in [8], 1.58%; in test [9], 6.06%; in test [10], 4.13%.
Consider `NS(=O)(=O)c1ccc(N/N=C2\C(=O)Nc3cccc(CCc4ccncc4)c32)cc1`, for which the inhibition in [1] was -2.6%; in test [2], -0.23%; in [3], 4.92%; in test [4], 0.8%; in test [5], 3.33%; in test [6], 12.8%. The inhibition in test [7] was 14.7%; in test [8], 0.97%; in test [9], 1.34%; in test [10], 6.26%.
Consider `COc1cccc(-n2ncc3c(N/N=C/c4ccc(C(=O)NCCN(C)C)cc4)ncnc32)c1`, for which the inhibition was determined as 5.44% in [1]; 4.74% in [2]; 19.6% in test [3]; 8.62% in [4]; 46.4% in test [5]; 25.4% in test [6]. Further, the inhibition in test [7] amounted to 68.3%; in [8], 2.34%; in test [9] it was 13.2%; in test [10], 6.69%.
Consider `NC(=O)c1ccc2c(-c3ccnc(NCCCO)n3)c(-c3ccc(F)cc3)nn2c1`, for which the inhibition in [1] was -0.6%; in [2], 5.81%; in [3] it was 16.1%; in [4], 5.27%; in test [5], 6.83%; in [6], 4.67%. In addition, the inhibition was found to be 2.83% in test [7], 0.88% in test [8], 5% in test [9] and 3.75% in test [10].
`Nc1nonc1-c1nc2cnccc2n1C1CC1`: the inhibition in test [1] was -1.65% and 0.1%; in [2] it was 4.66% and -0.83%; in test [3] it was 7.39% and -0.23%; in [4] it was 1.33% and 1.27%; in test [5], 5.19% and 4.75%; in test [6], 3.99% and 1.62%. For the same compound, the inhibition in [7] was 9.35% and 9.64%; in [8] it was 1.76% and 0.5%; in test [9] it was 3.72% and 0.02%; in test [10] it was 3.67% and -0.15%.
In the case of `COc1ccc2ncn(-c3cc(O[C@H](C)c4ccccc4C(F)(F)F)c(C(N)=O)s3)c2c1`, the inhibition in test [1] is 0.76%; in test [2], 1.04%; in test [3], -0.18%; in test [4] it was 1.94%; in test [5], 4.83%; in test [6] it was 1.54%. Moreover, the inhibition in test [7] was 19.8%; in [8], 0.19%; in [9], 2.86%; in test [10], -0.31%.
In the case of `O=C1Nc2ccccc2/C1=C1\CCc2cc(O)ccc21`, the inhibition in [1] was -3.48%; in test [2], 5.96%; in test [3] it was 10.2%; in [4], 4.53%; in test [5], 7.58%; in test [6] it was 11.5%. The inhibition in test [7] was 45.2%; in test [8] it was 0.75%; in [9] it was 1.9%; in [10] it was 18.6%.
`O=C(O[C@H]1CN[C@H](C#Cc2cc3ncnc(Nc4ccc5c(ccn5Cc5cc(F)ccc5F)c4)c3s2)C1)N1CCOCC1`: the inhibition in test [1] was 0.11%; in test [2] it was 4.74%; in [3] it was 7.34%; in test [4] it was 3.18%; in [5], 10.8%; in test [6] it was 2.48%. For the same compound, the inhibition was 1.5% in test [7], 0.66% in [8], 0.98% in test [9] and 1.93% in test [10].
For the compound `CCOc1ccc2c(-c3ccnc(Nc4cc(OC)cc(C(F)(F)F)c4)n3)cnn2n1`, the inhibition in test [1] is -0.62%; in test [2], 2.25%; in [3] it was 7.24%; in test [4], 7.37%; in test [5], 13.5%; in test [6], 2.46%. The inhibition in [7] came to 12.4%; in test [8] it was 0.16%; in [9], 1.19%; in test [10], 0.62%.
Take `c1ccc(-c2n[nH]cc2-c2ccnc(-c3ccc(OCCn4ccnc4)cc3)c2)nc1`: the inhibition is 0.33% in test [1]; 0.42% in [2]; 0.73% in [3]; 0.28% in test [4]; 3.93% in test [5]; -0.4% in test [6]. For the same compound, the inhibition was 5.89% in [7], -0.42% in test [8], 0.83% in test [9] and 2.17% in [10].
As to `CC1=C(C(=O)Nc2ccc3[nH]ncc3c2)C(c2ccc(F)cc2)N=C(c2ccc(C(F)(F)F)nc2)N1` (stereo not given), the inhibition in test [1] amounted to 0.81%; in test [2], 3.03%; in test [3], 7.4%; in [4] it was 2.65%; in test [5] it was 2.49%; in test [6] it was 1.86%. In addition, the inhibition in test [7] stood at 7.12%; in test [8], 1.17%; in [9] it was 1.16%; in test [10], 4.01%.

Values taken from ChEMBL document CHEMBL1961873, “Compounds: GSK PKIS; Assays: Nanosyn kinase panel” (2012).
